Data reported in ChEMBL document CHEMBL3988442, “University of Dundee, Small-Polar-MMV Screening Library” (2021).
Out of some 48,000 compounds screened, about 13,000 (27%) showed an effect of 50% or more. This is one part of the list.

test system: Wolbachia pipientis; assay: Anti-Wolbachia Cell-Based Screen; format: functional; design: scale not given: in the data most compounds retested in dose-response had high values; settings: 5 µM

Row | Structure (SMILES) | Percent Effect
1 | Cc1cc(S(=O)(=O)Nc2onc(C)c2C)c(C)s1 | -1.825%
2 | CC(C)(C)OC(=O)N1CCCc2ccc(NCc3ccon3)cc21 | -9.372%
3 | Cc1cncc(C(=O)N2CCCCC2c2nc[nH]n2)c1 (stereo not drawn) | 2.614%
4 | O=C(Nc1ccc(Cl)cn1)C1CCCN(CCc2ccccn2)C1 (stereo not drawn) | 0.2896%
5 | CN(CC(=O)NCC(=O)Nc1ccc(F)cc1)Cc1cccs1 | 82.61%
6 | Cc1cc(C)n2nc(CC(=O)N3CC[C@H]4NCCC[C@]4(CO)C3)nc2n1 | 5.114%
7 | CSc1nc2cc(C)n(CC(=O)N3CCCC3)c2c(=O)n1CC(C)C | 4.703%
8 | Cc1ncc2c(n1)CN(Cc1ncc(C(C)(C)C)o1)CC2 | 13.07%
9 | CC1(C)CNC(=O)CN(C(=O)Cc2ccccc2)C1 | 98.91%
10 | O=C1CC(C(=O)Nc2nnc(-c3ccccn3)[nH]2)c2ccccc2N1 (stereo not drawn) | -11.02%
11 | O=C(NCCn1ccc(-c2ccccn2)n1)C1CCC1 | 100.8%
12 | Cc1cccc(NC(=O)[C@@H]2CCCN2CC(=O)N2CCCCCC2)n1 | 2.208%
13 | CN(C)C(=O)C1CN(Cc2cscn2)CCN(S(C)(=O)=O)C1 (stereo not drawn) | 29.17%
14 | O=C(CN1CCOC1=O)N1CCc2nnc(Cc3ccccc3)n2CC1 | 1.802%
15 | Cc1nc2cc(-c3nccn3C)nn2c(N2CCCC(O)C2)c1C.Cl (stereo not drawn) | 80.29%
16 | O=C(O)C(F)(F)F.O=C(c1ccccn1)N1CCC2(CCCN(c3nncs3)C2)C1 (stereo not drawn) | -19.65%
17 | O=C1NCCN1C1CCN(Cc2nc(-c3ccccc3)no2)CC1 | 96.78%
18 | COc1ccccc1OC1(C(=O)O)CCN(c2nccnc2C)CC1 | -2.671%
19 | Cc1noc2nc(C3CC3)c(Cl)c(C(=O)O)c12 | 111.5%
20 | CC(Cc1ccccc1F)NC(=O)CCc1nc(-c2nnc[nH]2)no1 (stereo not drawn) | 5.01%
21 | CC(C)(CN1CCCC1)CN1CCC(Cn2cc(CCO)nn2)CC1 | 39.97%
22 | COc1ccc([C@@H]2CN(Cc3ccncc3)C[C@H]2c2cc[nH]n2)cc1.O=C(O)CC(O)(CC(=O)O)C(=O)O | 69.64%
23 | O=C1CNc2ncnc(Nc3cccc(Cn4cccn4)c3)c2N1 | 129.6%
24 | CCSC1=Nc2c(cnn2-c2ccc(Cl)cc2)C2=NCCCN12 | 119%
25 | O=C(c1cnc(NCc2sccc2Br)c(Cl)c1)N1CCCCC1 | -7.953%

Row | Structure (SMILES) | Percent Effect
26 | COCCNC(=O)NCCc1ccn(-c2ccccc2)n1 | 4.023%
27 | CCn1cc(CN(C)C(=O)c2cccc(CCC(C)(C)O)c2)cn1 | -2.58%
28 | CNC(=O)C1CN(C(C)C)CCN1c1ncccn1 (stereo not drawn) | 82.95%
29 | Cn1cccc1C(=O)NS(=O)(=O)c1cnn(-c2ccccc2F)c1 | -15.01%
30 | O=C(CCN1CCOC(C(F)(F)F)C1)NCc1ccc(Cl)cc1 (stereo not drawn) | -10.12%
31 | COc1ccc(C(C)NC(=O)Nc2nccs2)cc1OC (stereo not drawn) | -9.507%
32 | Cc1n[nH]c(C)c1-c1nccnc1CC1CCN(S(C)(=O)=O)C1 (stereo not drawn) | 111.1%
33 | O=C1CCC2(CCCN(c3ncc(Cl)cc3F)C2)CN1CC1CC1 (stereo not drawn) | -9.557%
34 | Cc1ccc(C(=O)NCCS(=O)(=O)Cc2ccccc2)c(C)c1 | 5.407%
35 | Cc1ncc(C(=O)N2CC(C(=O)N3CCOCC3)C2)c(C)n1 | 106.6%
36 | Cc1cnn(CC2CN(Cc3nnc(C4CC4)o3)CCO2)c1 (stereo not drawn) | -1.438%
37 | c1cnn(CC2CN(Cc3ccc(-n4ccnc4)cc3)CCO2)c1 (stereo not drawn) | -4.298%
38 | CN(Cc1ccc(Cl)s1)C(=O)CN(C)C1CCCc2ccccc21 (stereo not drawn) | -6.291%
39 | Cc1ccccc1OCC1CCCN(C(=O)CN(C)C2CCNCC2)C1 (stereo not drawn) | 4.855%
40 | Cc1ccc2nc(C)c(C)c(C(=O)NCCCn3cnnc3)c2c1 | -1.384%
41 | CNC(=O)COc1cccc(CNC(=O)c2c(C)noc2C)c1 | 3.18%
42 | Cc1cc(NC(=O)c2nc(N3CCCC3)ncc2Cl)nc(C(C)C)n1 | -9.396%
43 | Cc1cc(N(C)C)nc(N2CCN(Cc3nccn3C)CC2)n1 | -14.83%
44 | O=C(NCCNc1ncccn1)N1CCCC(C(F)(F)F)C1 (stereo not drawn) | -15.03%
45 | CC(NC(=O)C1(NC(=O)c2ccc3[nH]ncc3c2)CCCC1)C1CC1 (stereo not drawn) | -1.4%
46 | Cc1ccc2c(c1)OC(C)CN2C(=O)CCc1cccnc1 (stereo not drawn) | 9.162%
47 | Cc1oc(C(=O)O)cc1S(=O)(=O)Nc1cc(F)ccc1F | 110.8%
48 | N#CC1COCCN1S(=O)(=O)c1ccc2c(c1)CCC2 (stereo not drawn) | 4.042%
49 | N#CC1(NC(=O)COc2cc(Cl)cc(Cl)c2)CCSC1 (stereo not drawn) | -14.75%
50 | NC(=O)NC(=O)CCn1ccc(-c2ccsc2)n1 | -12.21%

Row | Structure (SMILES) | Percent Effect
51 | Cn1c(NCCN2CCCCCC2)c(C#N)c(=O)n(C)c1=O | 6.229%
52 | Cc1noc(C)c1CN(C)C(=O)c1ccc2c(c1O)OC(C)(C)C2 | -18.28%
53 | CCOCc1ncn2c1CN(C(=O)Nc1cccc(C)c1)CC2 | -4.198%
54 | OC1CCN(C2CCN(Cc3cnc(-c4cccs4)nc3)CC2)CC1 | 3.199%
55 | O=C(C1CCOC1)N1CCC2(CC1)CN(c1ncccn1)CCO2.O=C(O)C(F)(F)F (stereo not drawn) | -29.34%
56 | Cc1ccc(C(CNC(=O)NCc2cc[nH]n2)N2CCOCC2)o1 (stereo not drawn) | -7.152%
57 | Cc1nc(CN(CCc2ccccc2)C2CCN(C)CC2)no1 | -15.44%
58 | O=C(C1CCCC1)N1CC2(CCCN(C3COC3)C2)Cc2ccccc21 (stereo not drawn) | 99.05%
59 | Cc1ccc(C(F)(F)F)cc1C(=O)N[C@H]1CN(CCO)C[C@@H]1C1CC1 | 7.552%
60 | OCCN1CCc2[nH]nc(C(c3ccccc3)c3ccccc3)c2C1 | 13.32%
61 | CCn1nc(C)c2c1cnn2CC(=O)NC(C)c1cccc(OC)c1 (stereo not drawn) | 108.9%
62 | COc1cccc(CN(Cc2ccco2)Cc2cnc(C)n2C)c1.O=C(O)CC(O)(CC(=O)O)C(=O)O | 133.7%
63 | CO[C@@H]1CN(c2ccccc2)S(=O)(=O)[C@@]12CCN(CC1CC1)C2 | 88.1%
64 | CCCc1cc(=O)n(CC(=O)NCCOC)c(-n2nc(C)cc2C)n1 | 110%
65 | Cc1ncc(CNC(=O)CCc2c(C)noc2C)c(C2CCCN2C)n1 (stereo not drawn) | 116.8%
66 | CN(C)C(=O)Cn1ccc2cc(NC(=O)N3CCOCC3)ccc21 | -7.307%
67 | N#Cc1ccc(CNC(=O)NC2CCN(c3ncccn3)CC2)cc1 | 5.422%
68 | CCC1=NN2C(=N)/C(=C/c3cccc(Cl)c3)C(=O)N=C2S1 | 3.278%
69 | c1cnn(CC2CN(CCc3ccncc3)CCO2)c1 (stereo not drawn) | 0.6004%
70 | Cc1nsc(NC(=O)NC2(CN3CCCCC3)CCCCC2)n1 | 1.448%
71 | Cc1cnn(CCCNC(=O)C2CCCCN2Cc2ccncc2)c1 (stereo not drawn) | -11.5%
72 | Cn1cc(CN2CC[C@@H](NS(C)(=O)=O)[C@@H]2Cc2cccnc2)cn1.O=C(O)C(F)(F)F.O=C(O)C(F)(F)F | 0.0713%
73 | Cc1cc(C(=O)N2CCCC2c2nnc3n2CCCCC3)no1 (stereo not drawn) | -10.19%
